# Assay outcomes (PubChem BioAssay)
# An excerpt weighted towards active compounds, which were near 8.7% of everything screened.
# Pf growth 96h: P. falciparum growth inhibition at 96 hour, primary screen for plastid delayed-death inhibitors | P. falciparum luciferase reporter growth, 96 h | Potency, µM (top dose mostly 28.7 µM), inactives show at the top dose activity change, negative = inhibition, hits mostly inhibitors | hit rate 6.9% among 320,000
#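 Parasite growth measured via integrated firefly luciferase reporter in P. falciparum. Infected erythrocytes at 2% hematocrit, 0.05% parasitemia final were treated 96 hours at 37 C under 5% CO2, and luminescence was read.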
# Vaccinia Venus: inhibitors of vaccinia virus (Venus reporter). Vaccinia virus Venus reporter expression, fluorescence. Potency, µM (top dose mostly 36.5 µM), without a hit: at the top dose activity change, negative = inhibition, usual class: inhibitors. hit rate 0.46% among 330,000. AID 720580; calls by dose curve; tested in A549 cells; also: nearly all actives have a fitted effect of over 30% in size
# Pf growth 48h: inhibits P. falciparum growth in the first generation, 48 h. P. falciparum luciferase growth in erythrocytes, 48 h. Potency, µM (top dose mostly 28.7 µM), inactives show top-dose activity change, negative = inhibition, hits mostly inhibitors. hit rate 5.9% among 310,000. AID 504832
#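 Luminescence readout; reporter = integrated firefly luciferase in P. falciparum. RBC culture at 2% hematocrit, 0.1% parasitemia final, 37 C/5% CO2; decreased signal taken as growth inhibition.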
# AMA1 RON2 block: AMA1-RON2 (P. falciparum) interaction inhibition. AID 720542. Potency, µM (titrated, usually from 58.2 µM), inactives show at the top dose activity change, negative = inhibition, most hits filed as inhibitors. hit rate 0.2% among 360,000. AlphaScreen AMA1-biotinylated RON2 peptide binding;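 also: 0% = vehicle wells and -100% = peptide control; nearly all actives have a fitted effect of over 45% in size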
#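 AMA1 (3D7) with his tag at 25 nM final met compounds first, then biotinylated RON2 peptide at 25 nM; detection used donor plus acceptor beads, 10 µg/mL apiece, read by AlphaScreen after 30 min at room temperature.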
# Vaccinia mCherry: vaccinia inhibition (mCherry reporter); hit rate 0.63% among 310,000; AID 720579; Vaccinia virus mCherry reporter infection, fluorescence; Potency, µM (titrated, usually from 36.5 µM), for the others: top-dose activity change, negative = inhibition, most hits filed as inhibitors; calls by dose curve; tested in A549 cells; also: nearly all actives have a fitted effect of over 35% in size
# Numbers without * were called inactive; i = inactive; ? = inconclusive; · = no result shown; [ ] = remark or other dose. Unless noted, calls follow the shape of the dose curve; as a rule, active = well fitted curve in the direction sought with a large enough effect; inconclusive = small, poorly fitted or top-dose-only effect, or another doubt; inactive = no such curve, though single readings can be large; an effect the other way counts as inactive or inconclusive. Unless noted, % is scaled to controls: 0 for no effect and ±100 for the full control effect; potency is read from the fitted curve at half-maximal effect.
SMILES,Pf growth 96h,Vaccinia Venus,Pf growth 48h,AMA1 RON2 block,Vaccinia mCherry
COc1ccc(NC(=O)CSc2nc(-c3ccccc3)[nH]c2-c2ccccc2)cc1OC,·,-20%,·,·,-17%
Cc1ccc(S(=O)(=O)N2CCN(C(=O)c3cc(C4CC4)nc4c3cnn4C(C)C)CC2)cc1,2.6µM*,·,13µM*,-10%,·
COc1cccc(C(=O)N2CCCC(Nc3ccc(C)c(C)c3)C2)c1 (stereo not drawn),?,-11%,-3%,-14%,?
COc1ccc(-c2nc3c(C(=O)NCCN(C)C)cccc3c3ccccc23)cc1,·,?,·,-11%,-14%
CC1/C(=N/O)CC(c2ccccc2)NC1c1ccccc1 (stereo not drawn),?,-8%,·,-2%,-9%
c1cncc(C(c2nnnn2C2CCCC2)N2CCCC2)c1 (stereo not drawn),9.3µM*,-12%,-26%,4%,i
CN(C)CCOC(=O)NC12CC3CC(CC(C3)C1)C2,-2%,-13%,0%,-13%,i
COc1ccccc1N1CCN(CCCn2c(=S)[nH]c3ccccc3c2=O)CC1,21%,-10%,7.4µM*,53%,i
O=C(Cc1ccc(S(=O)(=O)N2CCOCC2)s1)N1CCN(S(=O)(=O)c2cccc(Cl)c2)CC1,?,-24%,12µM*,-5%,-10%
O=C(/C(=C\c1ccccc1)c1nc2ccccc2[nH]1)c1ccc(Cl)cc1,?,-29%,?,59%,-13%
S=C(NCCCN(Cc1ccc(Cl)cc1)c1ccc(Br)cn1)NCc1ccc2nc[nH]c2c1,·,-23%,·,·,-20%
COc1ccc2nc(N3C(=O)CC(C(C)c4ccccc4)C3=O)sc2c1 (stereo not drawn),3.7µM*,-13%,-7%,3%,-9%
CCOC(=O)c1cnc2c(ccc3ccccc32)c1Nc1ccccc1O,·,-7%,·,·,-13%
CCOC(=O)C1(Cc2ccccc2C)CCCN(C(=O)c2ccc3nccnc3c2)C1 (stereo not drawn),-23%,-9%,13µM*,2%,-26%
O=c1c2cc3c(cc2n(Cc2ccc(Cl)cc2)c(=O)n1Cc1nc(-c2ccccc2)no1)OCO3,·,-10%,·,·,0%
Cc1cc(C)c2nc(N(CCCN(C)C)C(=O)c3ccc4c(c3)OCCO4)sc2c1,7.4µM*,-21%,10µM*,?,-22%
COc1cccc(/C=N/NC(=S)NC2CC3CC2C2C=CCC32)c1O (stereo not drawn),1.3µM*,-18%,2.3µM*,35%,?
Cc1ccc(CSCC(=O)N2CCN(c3ccccc3)CC2)cc1,4.1µM*,-13%,-7%,-13%,-10%
COc1ccccc1-c1noc(-c2ccc(NCC3CCCO3)c([N+](=O)[O-])c2)n1 (stereo not drawn),·,-6%,·,·,-5%
CCOC(=O)[C@H](CCc1ccccc1)N[C@H]1CCc2ccccc2N(CC(=O)O)C1=O,·,-3%,·,-13%,-8%
CCOC(=O)Cn1c(=NC(=O)C(C)C)sc2c(C)cc(C)cc21,?,-6%,1.9µM*,8%,9%
CCCCCCCCN1[C@@H](CC(C)=O)c2ccc(/C=C/C(C)=O)cc2S1(=O)=O,·,-5%,·,·,-16%
COc1ccc(NC(=O)CSC2=Nc3ccccc3C3=NC(CC(=O)NCc4ccc(F)cc4)C(=O)N23)cc1 (stereo not drawn),·,-10%,·,·,-15%
Cc1cc(S(=O)(=O)N2CCCCC2CCNC(=O)C(=O)NCc2cccnc2)ccc1F (stereo not drawn),13µM*,-14%,?,-7%,-24%
COCCN1C(=O)c2oc3ccc(C)cc3c(=O)c2C12C(=O)N(C)c1ccccc12 (stereo not drawn),·,-11%,·,·,-13%
SMILES,Pf growth 96h,Vaccinia Venus,Pf growth 48h,AMA1 RON2 block,Vaccinia mCherry
C#CC1(O)C=CC2C3CCC4=CC(=O)CCC4C3CCC21CC (stereo not drawn),8.5µM*,·,?,0%,·
CCOC(=O)c1ccc(NS(=O)(=O)c2cc(Br)cc3c2N(C(C)=O)C(C)C3)cc1 (stereo not drawn),·,-6%,·,·,-7%
COc1ccc(OC)c(NC(=O)c2cc(-c3cc(C)cc(C)c3O)n[nH]2)c1,9.3µM*,-29%,·,56%,?
CNc1cc(C)c(C#N)c2nc3ccccc3n12,?,-11%,7%,4%,i
CN(C)CCCOC(=O)c1cc2ccccc2o1,?,?,2.6µM*,-3%,·
CC(C)(CC(=O)NCc1ccc(Cl)cc1Cl)CC1=NS(=O)(=O)c2ccccc2N1,·,-12%,·,·,9%
Cc1ccc(-n2c(=O)c3c4c(sc3n(CC(=O)Nc3ccccc3C)c2=O)CCCCC4)cc1C,·,-8%,·,·,-8%
C/C=C/c1ccc(OCCCNC2CCCC2)c(OC)c1,·,-16%,?,-16%,?
NNc1nc(N)c2c(n1)-c1ccccc1CC21CCCC1,1.7µM*,-8%,10µM*,-10%,-13%
Cn1nnc(NC(=O)c2ccc(C(C)(C)C)cc2)n1,0%,-13%,9.3µM*,8%,-21%
CC1CCCCC1NC(=O)CCCn1c(=S)[nH]c2ccccc2c1=O (stereo not drawn),15µM*,-16%,?,34%,i
O=C1C(=O)c2ncccc2-c2cccnc21,-23%,·,0.67µM*,·,·
Cc1sc2nc(SCCN(C)C)n(-c3ccccc3)c(=O)c2c1-c1ccc(F)cc1,?,-20%,10µM*,-13%,-28%
Cc1cc(C)cc(NC(=O)C(c2ccccc2)N2CCCC2)c1 (stereo not drawn),-7%,-8%,-19%,-5%,i
COc1ccc(-c2csc(NC(=S)NC(=O)c3cccs3)n2)cc1Br,-8%,-13%,0%,42%,-16%
Cc1nc2c(C(=O)NCCc3ccccc3)cnn2c(C)c1Cc1c(F)cccc1Cl,·,-11%,·,·,-26%
CCn1c2ccccc2c2cc(Nc3cc(C)nc4ncnn34)ccc21,7%,?,0.074µM*,63%,?
O=S(=O)(c1ccccc1)c1nc(-c2cccs2)oc1NCCCn1ccnc1,187%,-15%,0%,-13%,·
